From PubChem BioAssay (NCI)
Compounds without any hit were thinned out: in the full panel of roughly 83,000, 20% have a hit.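 Treatment: one concentration, 48 hours, 96-well format. Scoring: percent growth, with anything below 10 considered active.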 The source made the active and inactive calls.

Assays:
Assay in all cases: NCI-60 one-dose screen, 48 h (100 = growth as untreated, 0 = no growth, -100 = all killed)
Conditions in all cases: 10 µM unless noted
NCI-H23 lung = system: NCI-H23 lung
NCI-H226 lung = system: NCI-H226 lung
NCI-H322M lung = system: NCI-H322M lung
HOP-62 NSCLC = system: HOP-62 NSCLC
NCI-H460 lung = system: NCI-H460 lung
HOP-92 NSCLC = system: HOP-92 NSCLC
NCI-H522 lung = system: NCI-H522 lung
A549/ATCC NSCLC = system: A549/ATCC NSCLC
786-0 renal = system: 786-0 renal
DU-145 prostate = system: DU-145 prostate
K-562 leukemia = system: K-562 leukemia
MALME-3M melanoma = system: MALME-3M melanoma
MDA-MB-231 breast = system: MDA-MB-231 breast
RXF 393 renal = system: RXF 393 renal
SF-268 CNS = system: SF-268 CNS
SF-295 CNS = system: SF-295 CNS
SF-539 CNS = system: SF-539 CNS
UACC-257 melanoma = system: UACC-257 melanoma
M14 melanoma = system: M14 melanoma
COLO 205 colon = system: COLO 205 colon

Measured: growth

CC(=O)c1c(O)c(C)c(O)c2c1OC1=CC(=O)C(C(C)=O)C(=O)C12C (stereo not drawn)
active: HOP-92 NSCLC -0.143%
inactive: NCI-H23 lung 79.1% | NCI-H226 lung 88.6% | NCI-H322M lung 60.3% | HOP-62 NSCLC 74.3% | NCI-H460 lung 89.1% | NCI-H522 lung 71.7% | A549/ATCC NSCLC 96% | 786-0 renal 69.9% | DU-145 prostate 107% | K-562 leukemia 68.9% | MALME-3M melanoma 79.4% | MDA-MB-231 breast 96.3% | RXF 393 renal 105% | SF-268 CNS 88.9% | SF-295 CNS 16.7% | SF-539 CNS 98% | UACC-257 melanoma 97.8% | M14 melanoma 67.6%

O=[N+]([O-])c1ccc(C2N(Cc3ccc(Cl)cc3)CCN2Cc2ccc(Cl)cc2)cc1
inactive: NCI-H23 lung 97.5% | NCI-H226 lung 95.1% | NCI-H322M lung 75.5% | HOP-62 NSCLC 94.5% | NCI-H460 lung 101% | NCI-H522 lung 75.8% | A549/ATCC NSCLC 96% | 786-0 renal 81.7% | DU-145 prostate 107% | K-562 leukemia 67% | MALME-3M melanoma 109% | MDA-MB-231 breast 79.6% | RXF 393 renal 74.4% | SF-268 CNS 90.1% | SF-295 CNS 92.1% | SF-539 CNS 86.3% | UACC-257 melanoma 92% | M14 melanoma 86.2%
active: HOP-92 NSCLC -1.91%

COc1ccc2c(c1)c(CC(=O)O)c(C)n2C(=O)c1ccc(Cl)cc1
inactive: NCI-H23 lung 92.5% | NCI-H226 lung 94.8% | NCI-H322M lung 89.7% | HOP-62 NSCLC 100% | NCI-H460 lung 101% | HOP-92 NSCLC 82.8% | NCI-H522 lung 97.5% | 786-0 renal 77.4% | COLO 205 colon 128% | DU-145 prostate 107% | K-562 leukemia 73.5% | MALME-3M melanoma 85.1% | MDA-MB-231 breast 102% | RXF 393 renal 109% | SF-268 CNS 109% | SF-295 CNS 68.6% | SF-539 CNS 114% | UACC-257 melanoma 109% | M14 melanoma 95.7%

Cc1ccccc1NC(=O)Cc1csc2[n+]1C(=O)/C(=C/c1ccc([N+](=O)[O-])cc1)S2
inactive: NCI-H23 lung 93.1% | NCI-H226 lung 91.1% | NCI-H322M lung 103% | HOP-62 NSCLC 86.7% | NCI-H460 lung 104% | HOP-92 NSCLC 79.5% | NCI-H522 lung 86.3% | A549/ATCC NSCLC 99.8% | 786-0 renal 93.5% | COLO 205 colon 105% | K-562 leukemia 88.3% | MALME-3M melanoma 99.3% | MDA-MB-231 breast 97.7% | RXF 393 renal 111% | SF-268 CNS 95.9% | SF-295 CNS 99.7% | SF-539 CNS 104% | UACC-257 melanoma 104% | M14 melanoma 85.8%

NC(CS/C(Cl)=C/Cl)C(=O)O (stereo not drawn)
active: HOP-62 NSCLC -3.21% | NCI-H460 lung -45.9% | A549/ATCC NSCLC -52.9% | SF-295 CNS 9.28%
inactive: NCI-H23 lung 97.6% | NCI-H226 lung 86.9% | NCI-H322M lung 73.5% | HOP-92 NSCLC 83.3% | NCI-H522 lung 93.4% | 786-0 renal 105% | K-562 leukemia 89.2% | MALME-3M melanoma 89.6% | MDA-MB-231 breast 88.1% | RXF 393 renal 105% | SF-268 CNS 99.3% | SF-539 CNS 104% | UACC-257 melanoma 78.3% | M14 melanoma 58.2%

CC1(C)N=c2cc3c(cc2N1c1ccc(Cl)cc1)=Nc1ccccc1N3c1ccc(Cl)cc1
inactive: NCI-H226 lung 53% | NCI-H322M lung 75.2% | NCI-H460 lung 46.5% | 786-0 renal 11.8% | COLO 205 colon 39.1% | MALME-3M melanoma 79.4% | MDA-MB-231 breast 83.3% | SF-268 CNS 49.6% | SF-295 CNS 31.7% | SF-539 CNS 79.7% | UACC-257 melanoma 40.5% | M14 melanoma 19.3%
active: NCI-H23 lung 9.73% | HOP-62 NSCLC -19.2% | HOP-92 NSCLC -26.6% | NCI-H522 lung -22.1% | K-562 leukemia -18.7%

Fc1ccc(NCCS)cc1
inactive: NCI-H23 lung 97.4% | NCI-H226 lung 104% | NCI-H322M lung 103% | HOP-62 NSCLC 99.6% | NCI-H460 lung 102% | HOP-92 NSCLC 103% | NCI-H522 lung 90% | A549/ATCC NSCLC 92.7% | COLO 205 colon 108% | DU-145 prostate 107% | K-562 leukemia 101% | MALME-3M melanoma 108% | MDA-MB-231 breast 102% | RXF 393 renal 108% | SF-268 CNS 102% | SF-539 CNS 103% | UACC-257 melanoma 102% | M14 melanoma 103%

Oc1ccc(Nc2ccc3ccccc3c2)cc1
inactive: NCI-H23 lung 69% | NCI-H226 lung 89.2% | NCI-H322M lung 33.9% | HOP-62 NSCLC 57.4% | NCI-H460 lung 59.4% | HOP-92 NSCLC 55.9% | A549/ATCC NSCLC 55.3% | 786-0 renal 46.7% | COLO 205 colon 96.1% | DU-145 prostate 51.2% | K-562 leukemia 26.5% | MALME-3M melanoma 92.9% | MDA-MB-231 breast 36% | RXF 393 renal 78.3% | SF-268 CNS 50.4% | SF-295 CNS 67.7% | SF-539 CNS 36.6% | UACC-257 melanoma 73.7% | M14 melanoma 53.3%
